PubChem BioAssay AID1345082 (National Center for Advancing Translational Sciences (NCATS), 2018)
Among all 94,000 compounds or so, about 4,000 (4.3%) were called active. Not shown: some 29% with an inconclusive outcome. The entries come from a sample that favours actives as a whole. A number with no mark means an inactive call. Calls come from the whole dose curve; as a rule, active = well fitted inhibition curve with a large enough effect; inconclusive = small, poorly fitted or top-dose-only effect; inactive = no such curve, though single readings can be large or run the other way.

Assay: Cytotoxic Profiling in NIH 3T3 Cell Line of Diverse Libraries Using Quantitative High-Throughput Screening; note: nearly all actives have a fitted effect of over 55% in size
Conditions: NIH 3T3 viability, CellTiter-Glo ATP luminescence, 48-72 h; series mostly up to 96.7 µM; activity change, negative = cytotoxicity: at the top concentration
Procedure, shortened: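 ATP-dependent luminescence (CellTiter-Glo) served as the viability signal for NIH 3T3 cells treated with compound for 48 or 72 hr at 37 °C.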
% is set by controls: 0 for no effect and ±100 for the full control effect; potency is the fitted concentration of half-maximal effect.

Compound | Potency | activity change, negative = cytotoxicity | outcome
CN(C)C(=O)c1cccnc1OC1CCN(C(=O)c2ccc(Br)o2)C1 (configuration not stated) | – | -2.28% | –
Cc1cccc(-c2cccc(CN3CCC(NC(=O)Nc4ccccc4)CC3)c2)c1 | 12.6 µM (active) | – | –
O=C(NC1CCN(c2cc(-c3ccc(Cl)cc3)[nH]n2)C1)c1c[nH]c2ccccc12 (configuration not stated) | 39.8 µM (active) | – | –
Cc1nc(N2CCC(NC(=O)c3cnccn3)CC2)cc(C(F)(F)F)n1 | – | -1.41% | –
Cc1oc(-c2cc(F)ccc2F)nc1CN1CCN(c2ccccc2)CC1C (configuration not stated) | – | -9.27% | –
Cc1ccc(-n2cccn2)c(CN2CCC(CNS(C)(=O)=O)C2)c1 (configuration not stated) | – | -9.15% | –
COc1ccc(-n2nc(-c3ccccc3)n(CC(=O)N(C)CC(C)C)c2=O)cc1 | 79.4 µM (active) | – | –
C1CCC(COCCc2noc(C3CNC3)n2)C1 | 7.94 µM (active) | – | –
Cc1cc(CNC(=O)C2CCCN(C3CCN(CCc4ccccc4)CC3)C2)on1 (configuration not stated) | – | 0.71% | –
O=C(Nc1cccc(Cl)c1)c1cnc2c(c1)N(C(=O)CCc1ccccc1)CCC2 | – | -20% [at 138 µM] | –
c1ccc(-c2noc(-c3ccccc3OC3CCNC3)n2)cc1 (configuration not stated) | 12.6 µM (active) | – | –
CCc1nnc([C@@H]2CC(F)(F)CN2C(=O)c2cc(C)oc2C)o1 | – | -7.09% | –
O=C([C@@H]1C[C@H](F)CN1C(=O)Cc1ccccc1Cl)N1CCCCC1 | – | -1.58% | –
O=C(C1CC1)N1CCn2c(nn(-c3ccc(F)cc3)c2=O)C1 | – | -29.2% [at 138 µM] | –
CC(C)Nc1ncc(C(=O)NC2CCCN(CCc3ccccc3)C2)cn1 (configuration not stated) | – | -6.8% | –
CCC(C)NC(=O)Cc1csc2nc(C)c(-c3cc(C)n(-c4ccc(C(C)C)cc4)n3)c(=O)n12 (configuration not stated) | – | -34.3% | –
Cc1cn2nc(C(=O)Nc3ccc(F)cc3F)cc2c(N(C)Cc2ccccc2)n1 | – | -25.5% | –
COC(=O)CNC(=O)NC1CCN(C(=O)N2CC3CC(C2)[C@H]2CCCC(=O)N2C3)CC1 (some centres not stated) | – | 4.02% | –
CCCN1CCN(C(=O)C2CCCN(c3cnn(Cc4ccccc4)c(=O)c3)C2)CC1 (configuration not stated) | – | -15% | –
CC1=C[C@@H](CNC(=O)CC2(CC(=O)O)CCCC2)[C@H](C(C)C)C[C@H]1Cc1nc2c(C)cccc2[nH]1 | – | -4.68% | –
COCC(=O)N[C@@H](Cn1ccc(=O)[nH]c1=O)C(=O)O | – | 1.85% [at 230 µM] | –
COc1ccc(S(=O)(=O)N2C[C@@H](Oc3ccccc3)C[C@@H]2C(=O)N2CCOCC2)cc1 | – | -2.54% | –
COc1ccccc1-c1cc(C(=O)NCc2ccccn2)nn2cnnc12 | – | -25.9% | –
COC1C(=O)N(c2cccc(F)c2)C12CCN(C(=O)C1(c3ccccc3)CC1)CC2 (configuration not stated) | – | -15.4% | –
Cc1ccc(OCc2nc(C3CCN(C(=O)c4c5c(nc6ccccc46)CCCC5)CC3)no2)cc1 | – | -25.4% | –

Compound | Potency | activity change, negative = cytotoxicity | outcome
COc1ccccc1-n1c(=O)c(C(=O)N2CCN([S+](=O)([O-])c3cccs3)CC2)nc2cccnc21 | – | 4.07% | –
CC(C)Cc1cc(CNc2nc(C(C)(C)C)nc3c2cnn3C)no1 | 44.7 µM (active) | – | –
Cc1ccc(CNC(=O)[C@@H]2COCC(=O)N2Cc2ccc(F)cc2)cc1 | – | -23.1% | –
CCc1c(C)nn(CCNc2ncnc3c2c(C)nn3C)c1C | – | -25.9% | –
O=C(c1nc(-c2cccnc2)c2cnccn12)N1CCN(c2ncccn2)CC1 | – | -8.83% | –
O=C(c1ccc2cc[nH]c2c1)N1CCCN(c2cc(-c3ccc(Cl)cc3)[nH]n2)CC1 | 39.8 µM (active) | – | –
Cc1ccccc1N1Cc2c(NCC(C)C)ncnc2N(C)CC1=O | – | -1.61% | –
Cc1nn(-c2ccccc2)c2c1C(C(C)C)N(C1CCN(C(=O)c3ccc(Cl)nc3)CC1)C2=O (configuration not stated) | – | -26.8% | –
O=c1[nH]c(N2CCOCC2)nc2c1CCN(Cc1cccc(F)c1)CC2 | – | 4.36% | –
Cn1ncc2c(C(=O)NCC(F)(F)F)cc(-c3ccc(C(F)(F)F)cc3)nc21 | – | – | inactive
CN1CC(=O)N(C2CCCNCC2)Cc2c1ncnc2N1CCCC(F)C1 (configuration not stated) | – | -4.05% | –
O=C(NC1CCCCC1)C1CCCN(c2nccc(Nc3ccccc3F)n2)C1 (configuration not stated) | 14.1 µM (active) | – | –
O=C(NCc1ccc(C(F)(F)F)cc1)c1ccc2nnc(-c3ccc(C(F)(F)F)cc3)n2c1 | 31.6 µM (active) | – | –
O=C1CCN(C(=O)c2ccc3ccccc3n2)CCCCCCN1 | – | -19.4% | –
CN1CCC(N2CC[C@H](c3nc4ccccc4s3)C2)CC1 | 35.5 µM (active) | – | –
Cc1noc(C)c1CC(=O)NCC12CCC=C1N(Cc1ccccc1)C(=O)CC2 (configuration not stated) | – | -15% | –
O=c1cc(N2CCOCC2)oc2c(NCc3ccncc3)nccc12 | 44.7 µM (active) | – | –
CNC(=O)C1CCN(c2nccc(Nc3ccccc3F)n2)CC1 | – | – | inactive
Cn1ncc(N2CCC(C(=O)NC3CCCC3)C2)cc1=O (configuration not stated) | – | -3.98% | –
COCCN1CCC2(CCC1=O)CCN(C(=O)Nc1cc(Cl)ccc1C)CC2 | – | -17.5% | –
O=C1NCCN(Cc2ccccc2)C1CC(=O)N1CCN(c2ccccc2)CC1 (configuration not stated) | – | -1.32% | –
O=C(c1ccc2cc[nH]c2c1)N1CCN(Cc2cnc[nH]2)CC(O)C1 (configuration not stated) | – | -0.94% | –
CCOc1ccccc1C1NC(=O)N(CC(=O)Nc2c(C)cccc2Cl)C2=C1C(=O)OC2 (configuration not stated) | – | – | inactive
CN1CCCCCCN(C(=O)C2CCC2)[C@H]2CCC[C@H]2C1=O | – | -7.21% | –
COc1ccc(-c2cccc(C(=O)N3CCN(C(=O)c4ccc(Cl)nc4)CC3)c2)nn1 | – | – | inactive

Compound | Potency | activity change, negative = cytotoxicity | outcome
COc1cccc(-c2cc(C(=O)Nc3cccc(F)c3)c3cnn(C)c3n2)c1 | – | -21.1% | –
COc1ccc(CNC(=O)C[C@@H]2CCNC[C@@H]2Cc2cc(-c3ccc(C(C)(C)C)cc3)on2)cc1OC | 25.1 µM (active) | – | –
O=C(c1cccc(F)c1)N1CCCC(CN2CCOCC2)CC1 (configuration not stated) | – | -1.83% | –
COC(=O)[C@@H]1Cc2ncn(Cc3ccc(OC)cc3)c2CN1S(C)(=O)=O | – | -23.8% [at 174 µM] | –
O=C(NC1CCCC1)NC1CCN(c2ccc3nnc(-c4ccccc4)n3n2)CC1 | – | -31.4% | –
COCC1CN(C(C)=O)CC12CCN(Cc1cccc(C#N)c1)CC2 (configuration not stated) | – | -2.07% | –
COCC1CN(C)CC12CCN(C(=O)C1CCOCC1)CC2 (configuration not stated) | – | -0.42% | –
C=CCOc1cccc(-c2nnc(CCC(=O)NCc3ccccc3)c(=O)[nH]2)c1 | – | -25% | –
COC(=O)CNC(=O)C1CCN(Cc2ccccc2-c2ccccc2F)CC1 | – | -18.2% | –
COc1ccc(O[C@H]2COCCN(Cc3nccn3C)C2)cc1 | – | -12.7% [at 138 µM] | –
Cc1cc(C)n(CCCN(C)C(=O)C2C3C(=O)N(CCC(C)C)C[C@@]34C=C[C@@H]2O4)n1 (some centres not stated) | – | -23.8% | –
CC(C)CNC(=O)C1CCCN(c2nccc(Nc3ccccc3F)n2)C1 (configuration not stated) | 44.7 µM (active) | – | –
CCOc1ccc2c(n1)CCN(C(=O)Nc1ccc(OC)cc1C)C2 | – | – | inactive
CNC(=O)c1cc(C2CC2)nc2onc(C3CCN(C(=O)Cc4ccc(OC)cc4)CC3)c12 | – | -23.1% | –
CC(=O)N1CCN(C(=O)c2cc(-c3cccc(F)c3)nc3c2cnn3C)CC1 | – | -25.5% | –
O=C(NCc1cccc(C(F)(F)F)c1)c1nn(CCOc2ccccc2)c2c1CNCC2 | 15.8 µM (active) | – | –
CC(=O)N1CCCC(c2nn(-c3ccccc3)c(=O)[nH]2)C1 (configuration not stated) | – | -15.9% [at 138 µM] | –
O=C(CC1COCCN1)N1CCC(OCc2cccnc2)CC1 (configuration not stated) | – | -4.09% | –
COc1cccc(C(=O)N2CCC(c3nn(-c4ccccc4)c(=O)[nH]3)CC2)c1 | – | -22.9% | –
CC(C)(C)c1nc(C(=O)N2CCOCC2)n2ccccc12 | – | -17.5% [at 138 µM] | –
CN(C)Cc1cn(C[C@H]2C[C@@H](NS(=O)(=O)c3ccccc3)[C@H](O)[C@@H]2O)nn1 | – | -5.32% [at 174 µM] | –
Cc1noc(C)c1-c1nccc2c(=O)cc(N3CCOCC3)oc12 | 100 µM (active) | – | –
Cc1cnc(CCNS(=O)(=O)Cc2ccccc2F)n1Cc1ccccc1 | – | – | inactive
CCNC(=O)[C@@H]1C[C@@H](NC(=O)c2csc(C)c2CC)CN1C1CCCC1 | – | -28.1% | –
CN(C)CCNC(=O)c1nc2nc(-c3ccccc3)c(-c3cccc(F)c3)cc2n1C | 25.1 µM (active) | – | –

Compound | Potency | activity change, negative = cytotoxicity | outcome
COc1ccc(S(=O)(=O)NCCc2noc(-c3ccncc3)n2)cc1 | – | -28.4% | –
COc1ccc(-c2ccc3c(c2)C(=O)N2CCN(C(=O)CC(C)(C)C)C[C@@H]2C(=O)N3)c(OC)c1 | – | -6.29% | –
COc1ccccc1CNC(=O)CN1CC[C@](C)(O)[C@@H](O)C1 | – | 3.14% | –
O=C([C@@H]1C[C@H](Oc2ccccc2)CN1S(=O)(=O)c1cccnc1)N1CCCC1 | – | -4.44% | –
COCc1nc(CCNC(=O)Cc2c(C)noc2C)no1 | – | -2.43% | –
CC(=O)N1CCCN(C(=O)C2CCCCN2Cc2ccc(-c3ccsc3)cc2)CC1 (configuration not stated) | – | -22.7% | –
CCOCCN1C(=O)COC[C@@H]1[C@H](O)c1ccc(NC(=O)c2cnccn2)cc1 | – | -12.3% [at 138 µM] | –
O=C(Nc1ccccc1)N1CCCC(c2nn(-c3ccccn3)c(=O)[nH]2)C1 (configuration not stated) | – | -29.6% | –
CCc1noc(-c2ccn3c(CNC(=O)c4ccco4)nnc3c2)n1 | – | -2.86% | –
COc1ccc(F)cc1-c1ccc(CN2CCC(NC(=O)c3ccccc3)C2)cc1 (configuration not stated) | 35.5 µM (active) | – | –
Cn1cnc(S(=O)(=O)N2CCC(c3noc(-c4ccccc4)n3)C2)c1 (configuration not stated) | – | -21.7% | –
CN(C)C[C@@H]1CN(C2CCOCC2)C[C@H]1NC(=O)c1ccco1 | – | 2.09% | –
O=C(c1ccccc1F)N1CCC(c2nc(C3CCOCC3)no2)CC1 | – | -23.9% | –
CS(=O)(=O)c1cnc(NCCN2CCOCC2)nc1C1CCCNC1 (configuration not stated) | – | -2.38% | –
CCn1cc(CN2CCCCCNC(=O)[C@@H]3CCC[C@@H]32)cn1 | – | -2.66% | –
Cc1nn2c(c1-c1ccnn1C(C)C)N(CC1CCOCC1)CCC2 | 31.6 µM (active) | – | –
CCOc1ccc(-c2noc(-c3ncn4c3COC(c3ccc(OC)cc3)C4)n2)cc1 (configuration not stated) | – | -16.5% | –
O=C(C1CCN(Cc2ccccc2-c2cccnc2)CC1)N1CCN(Cc2ccccc2)CC1 | – | -38.3% | –
CC(=O)N1CCCC1C(=O)N1CCC(c2ccccc2)CC1 (configuration not stated) | – | 2.07% [at 138 µM] | –
CCOc1ccccc1CN1CCN(C2CCN(C(C)C)CC2)C(CCO)C1 (configuration not stated) | – | -19.7% | –
O=C(c1cccnc1)N1CCC(Cc2nc(C3CCOCC3)no2)CC1 | – | -28.1% | –
CCn1ncnc1CN1CCC2(CC1)CC(C(=O)O)N(C(C)=O)C2 (configuration not stated) | – | -11% | –
